Reference: PubChem BioAssay AID504339 (National Center for Advancing Translational Sciences (NCATS), 2011)
The campaign covered roughly 390,000 compounds. About 17,000 (4.4%) were called active. Not shown: some 8% with an inconclusive outcome. Calls come from the whole dose curve; as a rule, active = well fitted inhibition curve with a large enough effect; inconclusive = small, poorly fitted or top-dose-only effect; inactive = no such curve, though single readings can be large or run the other way. For the sample, actives were picked, then their nearest neighbours and some compounds at random.

These molecules were tested against Lysine-specific demethylase 4A (Homo sapiens) (UniProt O75164) (assay: qHTS Assay for Inhibitors of JMJD2A-Tudor Domain). Conditions: AlphaScreen JMJD2A-Tudor / H3K4me3 peptide binding; series mostly up to 114 µM.
Sequence of Lysine-specific demethylase 4A (Homo sapiens) (O75164 whole entry, looked up, the tested form may be a part): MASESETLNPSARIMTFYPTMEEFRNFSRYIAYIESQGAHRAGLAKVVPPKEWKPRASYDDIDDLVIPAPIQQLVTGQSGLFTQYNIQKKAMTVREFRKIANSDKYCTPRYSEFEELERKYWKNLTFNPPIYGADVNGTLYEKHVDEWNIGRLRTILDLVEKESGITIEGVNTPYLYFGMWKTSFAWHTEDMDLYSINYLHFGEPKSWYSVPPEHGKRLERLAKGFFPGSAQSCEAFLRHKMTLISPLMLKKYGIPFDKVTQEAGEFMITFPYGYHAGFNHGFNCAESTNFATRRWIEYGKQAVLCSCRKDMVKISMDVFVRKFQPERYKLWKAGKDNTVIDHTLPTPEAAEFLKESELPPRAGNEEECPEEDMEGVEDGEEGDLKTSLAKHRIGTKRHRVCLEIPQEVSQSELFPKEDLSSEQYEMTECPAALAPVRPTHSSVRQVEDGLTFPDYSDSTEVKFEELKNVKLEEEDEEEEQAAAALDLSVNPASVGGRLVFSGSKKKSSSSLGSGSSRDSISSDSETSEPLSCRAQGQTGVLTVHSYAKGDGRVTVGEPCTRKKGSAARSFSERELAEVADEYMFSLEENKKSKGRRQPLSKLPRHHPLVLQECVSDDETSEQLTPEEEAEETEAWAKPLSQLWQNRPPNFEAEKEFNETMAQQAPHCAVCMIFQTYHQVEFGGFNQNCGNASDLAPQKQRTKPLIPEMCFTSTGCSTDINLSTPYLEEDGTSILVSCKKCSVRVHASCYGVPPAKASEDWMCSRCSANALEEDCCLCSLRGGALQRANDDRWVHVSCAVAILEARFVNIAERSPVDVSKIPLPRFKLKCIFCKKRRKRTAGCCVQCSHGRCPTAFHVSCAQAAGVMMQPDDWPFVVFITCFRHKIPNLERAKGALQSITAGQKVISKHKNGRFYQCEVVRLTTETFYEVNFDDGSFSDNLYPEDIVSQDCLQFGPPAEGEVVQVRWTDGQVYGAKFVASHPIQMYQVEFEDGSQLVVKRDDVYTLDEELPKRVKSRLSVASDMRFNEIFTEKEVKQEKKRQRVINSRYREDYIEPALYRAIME
Note: nearly all actives have a fitted effect of over 50% in size.
Potency is the fitted concentration of half-maximal effect.

Potency, inactive:
CCOc1cc(C(=O)Nc2nnc3n2CCS3)cc(OCC)c1OCC, Cc1cccc(C(=O)N2CCc3c([nH]c4ccccc34)C2CC(C)C)n1 (stereo not given), O=C(Nc1ccc(S(=O)(=O)N2CCC(c3nc4ccccc4s3)CC2)cc1)c1ccccc1F, O=C(CS(=O)(=O)c1cccc2nsnc12)N1CCN(c2cccc(Cl)c2)CC1, COc1ccccc1CNCc1cccs1, COc1ccccc1NC1=NC(c2ccc(Cl)cc2)N=C(N)N1 (stereo not given), CN(C(=O)CSc1nnc(NC(=O)Nc2ccccc2)s1)c1ccccc1, CCC(Sc1nnc(-c2ccc(OC)cc2)c(-c2ccc(OC)cc2)n1)C(=O)NC1CCCCC1 (stereo not given), COc1ccc(OCC(=O)NNC(=O)C2CCC2)cc1, O=C(NCc1ccc2c(c1)CCN2C(=O)c1ccccc1)Nc1cc(F)ccc1F, CCOC(=O)N1CCN(CCC(=O)Nc2cc(OC)ccc2OC)CC1, COc1ccc(CNc2nc(-c3ccc(Cl)cc3)nn2C(=O)c2ccccc2)cc1, COc1ccccc1Cn1c(CO)nc2ccccc21, Cc1cc(NC(=O)[C@H](C)NC(=O)c2ccco2)ccc1Br, CCC(=O)N1CCc2cc(Br)cc(S(=O)(=O)NCc3ccc(Cl)cc3)c21, CCc1cccc(C)c1NC(=O)COC(=O)CNC(=O)c1cccs1, O=C(NCCNc1ccccc1[N+](=O)[O-])c1ccccc1F, Cc1ccc(-c2nnc(SCc3ccccc3C)o2)cc1, CCOC(=O)c1ccc(NC(=S)N2CCCC2)cc1, COCC(C)N=CC1=C(O)CC(C)(C)CC1=O (stereo not given), Cc1cccc(OCCSc2nc3ccc(NC(=O)COc4ccccc4C)cc3s2)c1, Cc1ccc(CSc2nc3ccsc3c(=O)n2CCC(C)C)cc1, Cc1[nH]n(-c2ccccc2)c(=O)c1CCOC(=O)c1ccc(C(F)(F)F)cc1, CCc1cnc2c(c1SCC(=O)c1ccccc1)c(=O)n(C)c(=O)n2C, CCCS(=O)(=O)Nc1cccc(-c2cn3ccsc3n2)c1, CC(/C=N/NC(=O)c1cc(-c2ccc3ccccc3c2)n[nH]1)=C\c1ccco1, O=C(NCc1ccccc1)c1cc(-c2cccc(Cl)c2)on1, COc1cc(C=NNC(=O)c2cccnc2)ccc1OC(=O)c1ccccc1F, c1cnc(N2CCN(c3ccc4ccccc4n3)CC2)nc1, Cc1ccc(/C=C/C(=O)Nc2cc(S(=O)(=O)N3CCCCCC3)ccc2OCC(F)(F)F)o1, O=C(NC1CC(=O)N(c2ccccc2)C1)c1ccco1 (stereo not given), CCOc1ccc(N(CC)S(=O)(=O)N2CCCC(C(=O)NCc3ccc(SC)cc3)C2)cc1 (stereo not given), COc1ccc(OC)c(CNC(=O)Cn2nc(C)c3c(C)n(-c4ccccc4)nc3c2=O)c1, Cc1ccc(CCNC(=O)c2ccc3c(c2)nc2n3CCC(C)C2)cc1 (stereo not given), COc1ccc(C(=O)COC(=O)C(O)c2ccccc2)c(OC)c1 (stereo not given), O=C(CCc1nc(CN2CCN(S(=O)(=O)c3ccc(Cl)cc3)CC2)no1)N1CCCCC1, CC(OC(=O)c1ccc(Cl)cc1O)C(=O)NCCC1=CCCCC1 (stereo not given), CCOc1cc(/C=N/NC(=O)c2cccc(S(=O)(=O)N3CCOCC3)c2)ccc1OCC(=O)N(C)C, CCN1C(=O)c2ccccc2S(=O)c2ccc(C(=O)NCc3ccc(F)cc3)cc21 (stereo not given), Cc1ccc(-n2ncc3c(N4CCC(C(N)=O)CC4)ncnc32)cc1, CC1(C)N=C(SCc2ccccc2Cl)c2ccccc2N1, CCOC(=O)c1ccc(NC2Nc3cc(C)nn3S2)cc1 (stereo not given), CC[C@H](C)[C@@H](C(=O)N1CCNCC1)n1cc([C@@H](N)Cc2ccc(O)cc2)nn1, COc1ccc(NC(=O)N2CCCn3nc(C)cc32)cc1OC, COc1ccc2c(C)c(CCC(=O)NCc3ccc(OC)c(OC)c3)c(=O)oc2c1, COc1ccc(C(C(=O)NC(C)(C)C)N(Cc2ccc(F)cc2)C(=O)CCC(=O)Nc2cc(C)on2)cc1 (stereo not given), CCOc1nc(NCCN2CCOCC2)nc(Nc2ccc(C)cc2)n1, CCOC(=O)c1c(C)n(S(=O)(=O)c2ccc(C)cc2C)c2ccc(NS(=O)(=O)c3ccc(C)cc3C)cc12, CCOc1cc(C(=O)O)ccc1OCCOc1ccccc1, COc1cccc(CNC(=O)CN2C(=O)CCc3cc(S(=O)(=O)N4CCOCC4)ccc32)c1, COc1ccc(S(=O)(=O)NCC(c2ccc(C)cc2)N2CCN(C)CC2)cc1OC (stereo not given), Cc1cccc(NC(=O)Cn2cc(S(=O)(=O)Cc3ccccc3Cl)c3ccccc32)c1, O=C(NCc1ccc(F)cc1)c1ccc(Cn2c(SCc3ccc(F)cc3)nc3cccnc32)cc1, CCN(CC)S(=O)(=O)c1ccc2c(c1)c(=O)c(C(=O)N1CCN(c3cccc(Cl)c3)CC1)cn2C, Cn1c(=O)c2c(nc(SCC(=O)Nc3ccc(F)cc3)n2Cc2ccccc2)n(C)c1=O, CN1C(=O)c2ccccc2Sc2ccc(NC(=O)Cc3ccc(Cl)cc3)cc21, Cc1ccccc1CNC(=O)c1ccc(NC(=O)N2CCCCc3ccccc32)cc1, O=C(c1ccco1)N(Cc1nc2ccccc2c(=O)[nH]1)C1CCCC1, O=C(O)CSc1ccc(S(=O)(=O)N2CCCC2)cn1, Cc1ccc(Nc2nc(Cl)c(C=O)s2)cc1, CCn1c(CN2CCC(C)CC2)nc2cc(NC(=O)c3ccccc3[N+](=O)[O-])ccc21, O=C(NNC(=O)c1ccc(-c2ccccc2)cc1)Nc1ccccc1, COc1ccc(CC(=O)N2CC(=O)Nc3ccc(Br)cc3C2c2ccc(F)cc2)cc1OC (stereo not given), CCOC(=O)c1ccc(NC(=O)Cn2c(=O)cc(C)c3c(C)nn(-c4cccc(F)c4)c32)cc1, Cc1ccc(NC2=C(c3ccc(C(F)(F)F)cc3)C(=O)c3ccccc32)cc1F, COc1ccc(S(=O)(=O)NCc2ccc(C(=O)N(C)Cc3ccco3)cc2)cc1, CCc1ccc2oc(-c3ccc(NC(=O)c4cc5ccccc5o4)cc3)nc2c1, CCOCCCNC(=O)c1c(NC(=O)Cc2coc3ccc(C)cc23)sc2c1CCC2, O=C(C1CC1)N1CCc2cc(Br)cc(S(=O)(=O)N3CCN(c4ccccc4F)CC3)c21, O=C(CSc1nnc(-c2ccncc2)n1-c1ccccc1)Nc1ccc(Cl)c(Cl)c1, CC(=O)Nc1cc(C(=O)NCc2ccc(F)cc2Cl)ccc1Sc1ccc(Cl)cc1, COc1cc(C(=O)NCC(c2ccc(Cl)cc2)N2CCOCC2)cc(OC)c1OC (stereo not given), O=c1c(NCc2cccs2)nccn1-c1ccccc1, O=C(O)c1cccc2c1C(=O)N(C1CCCCC1)C2, Cc1nn2c(=O)cc(COC(=O)c3cccc(NC(=O)COc4ccccc4Cl)c3)nc2s1, COc1ccc(CC(=O)NCC(=O)N/N=C/c2cc(Br)ccc2OC)cc1, CCOc1ccc(S(=O)(=O)N(CC(=O)NCCSCc2ccc(C)cc2)c2ccccc2)cc1, CCOc1ccc(C2/C(=C(/O)c3ccc4c(c3)CC(C)O4)C(=O)C(=O)N2CCCn2ccnc2)cc1 (stereo not given)

Potency, active:
O=C(O)c1n[nH]nc1-c1ccccc1 4.47 µM, Oc1c(Cl)cc(Cl)c(Cl)c1Cc1c(O)c(Cl)cc(Cl)c1Cl 79.4 µM, Cc1cccc(-n2cnc(C(=O)NNC(=S)Nc3ccccc3)c2)n1 35.5 µM, CCn1c(-c2ccoc2C)n[nH]c1=S 10 µM, COc1ccc(OCCn2ccnc2C)cc1 1 µM, COc1cccc(/C=N\NC(=O)C2=NNC(=O)C2C)c1O (stereo not given) 56.2 µM, Cc1ccc(NC(=O)c2cc(-c3ccc(C)o3)nc3ccccc23)nc1 35.5 µM, CC1=NOC(=O)/C1=C\c1ccccc1 25.1 µM, COc1ccc(NCCc2ccccn2)cc1 79.4 µM, COc1ccc(C2Nc3cccc(OC)c3C(=O)N2Cc2ccccc2)cc1COc1ccc(NC(C)=O)cc1 (stereo not given) 56.2 µM, CN(C)c1ccc(C(CNC(=O)c2ccc(F)cc2)c2c[nH]c3ccccc23)cc1 (stereo not given) 25.1 µM, O=C1C=CC(=O)N1c1ccc(N2CCCCC2)cc1 20 µM, O=[N+]([O-])c1ccccc1/C=C/CN1CCC(O)CC1 8.91 µM, COC(=O)C1=C(C)N(c2ccc(Br)cc2)C(=O)/C1=C\c1ccco1 17.8 µM, C=C1c2c(Cl)ccc(O)c2C(O)=C2C(=O)[C@]3(O)C(O)=C(C(N)=O)C(=O)[C@@H](N(C)C)[C@@H]3[C@@H](O)C12 (stereo not given in full) 2 µM, S=c1[nH]nc(-c2cc(-c3ccccc3)n[nH]2)n1/N=C/c1c2ccccc2cc2ccccc12 39.8 µM, COc1ccc(OCc2n[nH]c(=S)n2N)cc1 3.98 µM, Cn1nnc(NC(=S)NC(=O)c2ccccc2)n1 5.01 µM, CCOc1ccccc1/C=c1\sc2nc(-c3ccco3)nn2c1=O 56.2 µM, O=C1CC(c2ccccc2)=NN1c1ccc([N+](=O)[O-])cc1 39.8 µM, Cc1cnc(NC(=O)c2ccccn2)s1 56.2 µM, CSc1ccc(/C=N/N2CCN(Cc3ccccc3Cl)CC2)cc1 25.1 µM
